This experiment is described as follows: human cervical cancer cell viability loss – 24 h, plate reader, dry powder, cytotoxicity control, dose response (AID 686928).

Structures are written as SMILES. Potency and affinity values are given separately. The source made the active and inactive calls. A call without a number means that no potency is given here. No rule for the calls is given here.

`CCn1nnnc1N`: the molecule was called inactive.

As for `CCCCCCCCCC(=O)C(O)CC` (configuration not stated), the result was inactive.
